Assay results from PubChem BioAssay AID720513 (Broad Institute, 2013).
Hit rate of the full screen: of about 2,100 compounds, about 480 (23%) were called active. Not shown: some 5% with an inconclusive outcome.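 Rule for the calls: active = fitted curve reaches 40% activation at or below the top valid concentration, in every replicate test; inconclusive = replicate tests disagree on the call; inactive = the rest, including activity in the opposite direction.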 Not all results are given here. Results with a measured potency or affinity are listed apart.

Test: PGC1a acetylation increase, cellular AlphaLISA – cell-based, cherry-picked samples, set 6, dose response (AID 720513);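 note: cells made to overexpress flag tagged PGC1a plus GCN5 acetyltransferase by viral infection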
Details: U2OS PGC1a acetylation AlphaLISA, overnight, 0 = neutral, -100 = inhibitor control; series mostly up to 19.5 µM; activation (acetylation increase): at the top concentration

Activation (acetylation increase), inactive:
O=C(NCC[C@@H]1CC[C@H](NS(=O)(=O)c2ccccc2)[C@@H](CO)O1)c1ccccc1F 18.5%, CCOC(=O)C1CCCN(C(=O)CSc2ccc(Br)cc2)C1 (configuration not stated) -4.05%, CCCNC(=O)Nc1ccc2c(c1)C(=O)N(C)C[C@H](OC)[C@H](C)CN(CC1CCCC1)[C@@H](C)CO2 16.9%, O=C(Cc1ccccn1)N[C@H]1CC[C@H](CCn2cc(-c3ccccc3)nn2)O[C@@H]1CO -10.6%, CCNC(=O)C1(C)CCCN1Cc1ccccc1Cl (configuration not stated) 44.3%, N#CC(C#N)=c1ccc2c(c1)NC1(CCCCC1)N=2 -10.6%, O=C(c1ccco1)N(Cc1ccc([N+](=O)[O-])cc1)c1ccc(Br)cc1 32.8%, C#CCN(C[C@@H]1[C@@H](OC(=O)NCC2CCCCC2)[C@@H](OC(=O)NCC2CCCCC2)Cn2c(=O)ccc(=O)n21)S(=O)(=O)c1ccc(C)cc1 -98.4%, COc1ccc(OCCCC(=O)OCC(=O)Nc2c(C)nn(-c3ccccc3)c2C)cc1 -6.1%, O=C(C[C@@H]1C=C[C@@H](NC(=O)Nc2ccc(C(F)(F)F)cc2)[C@H](CO)O1)NCc1ccccn1 -16.3%, C[C@@H]1CN([C@@H](C)CO)C(=O)CCCn2nncc2CO[C@@H]1CN(C)C(=O)NC1CCCCC1 3.28%, Cc1cc(C)c(C(=O)/C=C/c2ccc(C(C)C)cc2)c(=O)[nH]1 -29.3%, C[C@H]1CN([C@@H](C)CO)S(=O)(=O)c2ccc(C3=CCCC3)cc2O[C@H]1CN(C)Cc1cncnc1 11.6%, O=S(=O)(Nc1cc(Sc2ncn[nH]2)c(O)c2ccccc12)c1ccccc1 -96.2%, COc1ccc(NC(=O)N[C@@H]2CC[C@H](CCn3cc(-c4ccccc4F)nn3)O[C@@H]2CO)cc1 34%, O=C(Cn1ncc(Cl)c(Cl)c1=O)N1CCN(S(=O)(=O)c2ccc3ccccc3c2)CC1 -94.6%, Cc1ccc(NC(=O)Cn2ncc(Cl)c(Cl)c2=O)cc1S(=O)(=O)N1CCCCC1 -92.6%, O=C(Cn1ncc(Cl)c(Cl)c1=O)c1ccc2c(c1)OCCO2 -78.9%, O=C(Cn1ncc(Cl)c(Cl)c1=O)c1ccc(Cl)cc1 -107%, C[C@H](CO)N1C[C@H](C)[C@@H](CN(C)Cc2cccnc2)Oc2cc(C#CC3CCCCC3)ccc2S1(=O)=O -75.6%, Cc1noc(C)c1NC(=O)N(C)C[C@@H]1Oc2ccc(NS(=O)(=O)c3cn(C)cn3)cc2C(=O)N([C@@H](C)CO)C[C@@H]1C 8.74%, CN=C1c2cc3cc(OC)ccc3n2CCN1Cc1ccccc1 42.6%, Cc1cc(N2CCN(C)CC2)nc(=S)[nH]1 -14.8%, COc1cc(OC)cc(C(=O)N[C@H](C(=O)OCC(=O)NC(=O)NC(C)(C)C)C(C)C)c1 -10.6%, OC[C@H]1[C@@H](c2ccc(C#CC3CCCC3)cc2)[C@@H]2CN(CCC(F)(F)F)CCCCN12 -96.1%, N#C[C@@H]1[C@H](c2ccccc2C2=CCCCC2)[C@H](CO)N1C(=O)Cc1ccncc1 4.27% [at 21 µM], NC(=O)c1oc2ccccc2c1NC(=O)C1CC(=O)N(c2ccccc2)C1 (configuration not stated) 42.6%, CN(C)C(=O)C[C@H]1CC[C@@H](NC(=O)C2CCC2)[C@H](CO)O1 -23.8%, COCCOc1ccc(C(F)(F)F)cc1NC(=O)CN1C(=O)NC2(CCCc3ccccc32)C1=O (configuration not stated) -4.64%, CCOC(=O)c1[nH]c(C)c(C(=O)Nc2cc(Cl)ccc2C)c1C -1.9%, CCOC(=O)c1[nH]c2ccc(OC)cc2c1NC(=O)c1ccc2c(c1)OCO2 -3.22%, O=c1c2c(nc3c(-c4ccc(Cl)cc4)c[nH]n13)CCCC2 -8.3%, CC(C)(O)c1cc(=O)sc2nc3ccccc3n12 12.9%, O=C(NC1CCCC1)C(c1ccncc1)N(Cc1ccccc1F)C(=O)c1csnn1 (configuration not stated) -10.3%, O=C(NC1CCCC1)C(c1ccccc1)N(Cc1ccc(F)cc1)C(=O)c1csnn1 (configuration not stated) 22.9%, C[C@@H]1CN([C@@H](C)CO)C(=O)CCCn2cc(nn2)CO[C@H]1CN(C)C(=O)Cc1ccccc1 8.97%, C[C@@H]1CN([C@H](C)CO)C(=O)c2cccc(NC(=O)Nc3cccc4ccccc34)c2O[C@H]1CN(C)S(C)(=O)=O 6.73%, CC(=O)N(C)C[C@H]1Oc2ncc(C#CCc3ccccc3)cc2C(=O)N([C@@H](C)CO)C[C@H]1C 5.97%, CCn1c(=N)n(CC(=O)c2ccc(OC)c(OC)c2)c2ccccc21 5.92%, CC(=O)Oc1ccc(-c2csnn2)cc1 0.471%, CCCNC(=O)CN(C)C(=O)c1n[nH]c2ccccc12 18.4%, O=c1[nH]c(=O)c2[nH]c(=S)[nH]c2[nH]1 -1.47%, CC(C)c1ccc(NC(=O)c2n[nH]c(=O)c3ccccc23)cc1 1.85%, COc1ccc2nc3cc(Cl)ccc3c(Nc3cc(CN4CCCC4)c(O)c(CN4CCCC4)c3)c2n1 -57.3%, Cc1noc(C)c1NC(=O)Nc1ccc2c(c1)C(=O)N([C@H](C)CO)C[C@@H](C)[C@@H](CN(C)S(=O)(=O)c1ccc(F)cc1)OCCCC[C@@H](C)O2 34.8%, CCCCC(=O)NCCc1cc2c(OC)ccc(OC)c2[nH]c1=O 20.3%, COc1cc2[nH]c(=O)n(CCCC(=O)NCCc3ccccc3)c(=O)c2cc1OC -2.35%, COc1cccc(NC(=O)CN(C)C(=O)CNC(=O)c2ccccc2F)c1 2.56%, Cn1nnnc1SCC(=O)NCc1cccc(C(=O)O)c1 -38.1% [at 10 µM], CCCN(C)C[C@H]1Oc2cc(C#C[C@@H](C)O)ccc2S(=O)(=O)N([C@@H](C)CO)C[C@H]1C -11.5%, CCn1cc([N+](=O)[O-])c(C(=O)NCc2ccc3c(c2)OCO3)n1 -0.458%, Cc1ccc(CNC(=O)CCS(=O)(=O)c2cc3c(cc2Cl)NC(=O)CO3)cc1 18%, COC(=O)c1ccccc1N(C)S(=O)(=O)c1cc2c(cc1C)OCC(=O)N2 -12.3%, COc1ccc(C2c3c(-c4ccccc4O)n[nH]c3C(=O)N2CCc2ccc(OC)c(OC)c2)cc1 (configuration not stated) 4.33%, C#CCN(C[C@@H]1[C@@H](OC(=O)NCc2ccccc2F)[C@@H](OC(=O)NCc2ccccc2F)Cn2c(=O)ccc(=O)n21)S(=O)(=O)c1ccc(C)cc1 -98.8%, COc1ccc2c(c1)c(CC(=O)OCC(N)=O)c(C)n2C(=O)c1ccc(Cl)cc1 31.9%, COc1ccc([N+](=O)[O-])c(S(=O)(=O)c2ccc(Cl)cc2)n1 -85.4%
